# Test results from ChEMBL document CHEMBL1157539, “Thousands of chemical starting points for antimalarial lead identification” (Nature, 2010).
# Test system: Plasmodium falciparum
# Assay: GSK_TCMDC: Inhibition of Plasmodium falciparum 3D7 in whole red blood cells, using parasite LDH activity as an index of growth. Test compounds present at 2uM
# Assay type: functional
row,SMILES,Inhibition [%]
1,O=C(N[C@@H](Cc1ccccc1)C(=O)NC1CCCc2ccccc21)c1ccc(O)c(-c2cccc(C(F)(F)F)c2)c1 (some centres undefined),91
2,CC(C)Cc1ccc(N2CCN(CCCCNC(=O)c3ccc(NC(=O)c4ccc(Cl)c(Cl)c4)cc3)CC2)cc1,94
3,O=C(Nc1ccc([N+](=O)[O-])cc1)Nc1nc2ccc(Cl)cc2s1,92
4,CC(C)COc1ccc(Cl)cc1Cc1ccc(-c2nc3ccc(Br)cc3[nH]2)o1.Cl,80

# Test system: Plasmodium falciparum
# Assay: GSK_TCMDC: Inhibition of Plasmodium falciparum Dd2 in whole red blood cells, using parasite LDH activity as an index of growth. Test compounds present at 2uM
# Assay type: functional
row,SMILES,Inhibition [%]
1,COc1ccc(-c2c(C(F)(F)F)nn(C)c2NC(=O)Nc2ccc(F)cc2F)cc1,99
2,c1ccc(-c2csc(Nc3nc4cc5c(cc4s3)OCO5)n2)nc1,99
3,CCN(CC)/C(=N/C(=N)NCc1ccc(Cl)cc1Cl)NCCCCCCN/C(=N\C(=N)NCc1ccc(Cl)cc1Cl)N(CC)CC,99
4,CC(=O)O.Nc1nc(N)c2cc3ccc(OCc4ccccc4)cc3nc2n1,75
5,CNCCNC(=O)C1Cc2c([nH]c3c(C)cccc23)C(c2ccc(Cl)c(Cl)c2)N1 (centres undefined),60
6,COc1ccc(NC(=O)CCNc2cc(C)nc(NCc3ccccc3C)n2)cc1.O=C(O)C(F)(F)F,61
7,COc1cc(CNCCCNc2nc(=O)c3sccc3[nH]2)c2[nH]cc(Cl)c2c1.CS(=O)(=O)O,0
8,COc1cc(C(=O)NCCCN2CCN(c3cccc(Cl)c3)CC2)ccc1-c1cc2cc(Cl)c(Cl)cc2[nH]1,86
9,O=C(NCC1CC1)C1CCN(C(c2ccc(Cl)cc2)c2ccc(Cl)cc2)CC1,95
10,Cc1ccc(CNC(=O)[C@H](CC(C)C)Nc2cc(C)nc(NCc3ccccc3C)n2)cc1.O=C(O)C(F)(F)F,35
